Screening results as filed in PubChem BioAssay.
Only some compounds are listed: those with a hit (about 1.4% of all), similar ones and a draw of the others.
MIN6 prolif-1 = inducers of MIN6 beta-cell proliferation, primary screen, ATP luminescence, uHTS. AID 2380, 2010. 330,000 tested, 0.29% active. proliferation, % at 10 µM. MIN6 cells proliferation, ATPlite luminescence, 48 h; cells starved in 0.2% serum; 100% = growth in 10% serum;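 active = compounds whose signal lies at least 3.5 SD above the mean of all wells on their plate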;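 note: 0% = DMSO-treated cells in low-serum medium and 100% = 10% serum control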
MOR-DOR ag = agonists of OPRM1-OPRD1 heterodimerization, primary screen, cell-based, luminescence; activation, % at 9.3 µM; Mu-type opioid receptor (Homo sapiens) + Delta-type opioid receptor (Homo sapiens), …; cells; 340,000 tested, 0.3% active; in the data active = activation above about 18%;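 note: 0% = vehicle-treated cells and 100% = reference agonist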
MOR-DOR inv ag = inverse agonists of MOR-DOR heterodimerization, primary screen, cell-based, luminescence. Mu-type opioid receptor (Homo sapiens) + Delta-type opioid receptor (Homo sapiens), …. cell-based MOR-DOR heterodimer luminescence, inverse agonism. inhibition, % at 9.3 µM. 340,000 tested, 0.21% active; in the data active = inhibition above about 22%, passing the limit was not always enough;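 note: 0% = cells with DMSO and 100% = wells without cells with DMSO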
p-CIP stab down = p/CIP-EGFP fusion destabilizers, primary screen, fluorescence, F442A cells; Q05BA5; 16 h; decrease of EGFP signal, % at 10 µM; 290,000 tested, 0.01% active; AID 1984, 2009;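 active = EGFP signal decrease of at least 30% at 10 µM or well 3 SD below plate mean, unless failing retest; inactive = the rest, including hits failing retest or dose response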
HTR5A inv ctr = HTR5A inverse agonists in luminescence cell assay, primary screen, counter-screen for OPRM1-OPRD1 heterodimer inverse agonist project, full-deck HTS. HTR5A cell line, inverse agonism. inhibition, % at 9.3 µM. 340,000 tested, 0.083% active; in the data active = inhibition mostly above about 23%, no sharp cut-off; inactive = mostly below about 18%;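 note: 0% = cells with DMSO and 100% = no-cell wells with DMSO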
HTR5A ag ctr = HTR5A agonists in luminescence cell assay, primary screen, counter-screen for OPRM1-OPRD1 heterodimer agonist project, full-deck HTS; 340,000 tested, 0.61% active; cell-based; activation, % at 9.3 µM; AID 504692, 2011; in the data active = activation mostly above about 9.5%, no sharp cut-off; inactive = mostly below about 7.6%;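 note: 0% = cells with vehicle only and 100% = reference agonist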
MIN6 prolif-2 = inducers of beta-cell proliferation in MIN6, confirmation, MIN6 cells, mouse; shares compounds with MIN6 prolif-1; ATPlite luminescence, 48 h; cells kept in 0.2% serum; scaled between 0.2% and 10% serum; proliferation increase, % at 50 µM; 920 tested, under 10 active; AID 463095, 2010;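 active = proliferation increase above 40% at any of the four tested concentrations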
Active calls of the source: *.

`CCCCn1c(N)c(N(CCOC)C(=O)COC(=O)c2ccccc2NCCO)c(=O)[nH]c1=O` gave MOR-DOR ag -2, MOR-DOR inv ag 6, HTR5A inv ctr -18 and HTR5A ag ctr 1.
CCc1ccc(NS(=O)(=O)c2ccc(OC)c3ncccc23)cc1 was read as MIN6 prolif-1 -1, MOR-DOR ag -2, MOR-DOR inv ag 11, p-CIP stab down -11, HTR5A inv ctr -2 and HTR5A ag ctr -3.
For O=C(CCNS(=O)(=O)c1ccc(F)c(Cl)c1)NCc1ccccc1F the results were MIN6 prolif-1 -3, MOR-DOR ag -1, MOR-DOR inv ag 2, HTR5A inv ctr -11 and HTR5A ag ctr 4.
`Nc1nc(O)c(N=Nc2ccc(S(N)(=O)=O)cc2)c(=O)[nH]1` gave MIN6 prolif-1 -1 and p-CIP stab down -8.
`COc1ccccc1CN(C)C(=O)COC(=O)c1ccc(Cl)nc1` gave MIN6 prolif-1 -1, MOR-DOR ag -3, MOR-DOR inv ag 13, HTR5A inv ctr -2 and HTR5A ag ctr 0.
Screening O=C(O)c1ccc(NC2=C(Cl)C(=O)c3ccccc3C2=O)cc1 returned MIN6 prolif-1 -7, MOR-DOR ag 11, MOR-DOR inv ag -56, p-CIP stab down -5, HTR5A inv ctr -7 and HTR5A ag ctr 3.
For Cn1nc(OCC(=O)O)cc1C(F)(F)F the results were MIN6 prolif-1 6.3*, MOR-DOR ag -4, MOR-DOR inv ag 20, p-CIP stab down -7, HTR5A inv ctr -1, HTR5A ag ctr 3 and MIN6 prolif-2 7.
COc1cccc(C(=O)COc2ccc3c(C)cc(=O)oc3c2)c1 was read as MIN6 prolif-1 1, MOR-DOR ag 1, MOR-DOR inv ag -5, p-CIP stab down -12, HTR5A inv ctr 15 and HTR5A ag ctr -4.
CC(C)(C)OC(=O)N1CCC[C@H]1C(=O)Nc1ccc(Br)cc1 was read as MIN6 prolif-1 3, MOR-DOR ag -2, MOR-DOR inv ag 7, p-CIP stab down 4, HTR5A inv ctr -1 and HTR5A ag ctr 0.
Screening COc1ccc(NC(=O)c2ccccc2NS(=O)(=O)c2ccc(C)cc2)c([N+](=O)[O-])c1 returned MIN6 prolif-1 6.2*, MOR-DOR ag 0, MOR-DOR inv ag 3, p-CIP stab down -17, HTR5A inv ctr 3, HTR5A ag ctr -4 and MIN6 prolif-2 -6.
`Cc1ccc(C(=O)COC(=O)CN2C(=O)C3C4CCC(C4)C3C2=O)cc1C` (stereo unspecified) gave MIN6 prolif-1 0, MOR-DOR ag -1, MOR-DOR inv ag 6, p-CIP stab down 4, HTR5A inv ctr 4 and HTR5A ag ctr 2.
Screening CCOC(=O)C1CCCCN1Cc1ccc(OC)c(OC)c1 (stereo unspecified) returned MIN6 prolif-1 8.0*, MOR-DOR ag -3, MOR-DOR inv ag 13, p-CIP stab down 4, HTR5A inv ctr -8, HTR5A ag ctr 3 and MIN6 prolif-2 2.
`O=C(c1cc(C2CC2)nn1-c1ccccc1)N1CCN(c2ccc(O)cc2)CC1` gave MIN6 prolif-1 -2, MOR-DOR ag 3, MOR-DOR inv ag -17, HTR5A inv ctr -1 and HTR5A ag ctr 7.
For COc1ccc(C2C3=C(Nc4ncnn42)c2ccccc2CCC3)cc1 (stereo unspecified) the results were MIN6 prolif-1 1, MOR-DOR ag 1, MOR-DOR inv ag -3, p-CIP stab down -8, HTR5A inv ctr -6 and HTR5A ag ctr 2.
Screening CCOC(=O)c1c(C)[nH]c(C)c1C(=O)COC(=O)[C@@H](NC(=O)c1ccccc1OCC)C(C)C returned MIN6 prolif-1 7.4*, MOR-DOR ag 1, MOR-DOR inv ag -3, p-CIP stab down -2, HTR5A inv ctr 3, HTR5A ag ctr 0 and MIN6 prolif-2 -6.
`CCOC(=O)c1c(S(=O)(=O)NCC(=O)Nc2ccccc2OC)c(C)n(C)c1C` gave MIN6 prolif-1 13*, MOR-DOR ag -1, MOR-DOR inv ag 3, p-CIP stab down 4, HTR5A inv ctr 19, HTR5A ag ctr -1 and MIN6 prolif-2 2.
COc1ccc(Cn2c(=O)c3[nH]cnc3n(-c3ccccc3C)c2=O)cc1 was read as MIN6 prolif-1 10*, MOR-DOR ag 0, MOR-DOR inv ag 0, p-CIP stab down 0, HTR5A inv ctr -14, HTR5A ag ctr 0 and MIN6 prolif-2 8.
Cc1ccccc1-c1cc(C(=O)NCC2CC2)nn1CC1CC(c2cccc([N+](=O)[O-])c2)=NO1 (stereo unspecified) was read as MIN6 prolif-1 -4, MOR-DOR ag -1, MOR-DOR inv ag 4, HTR5A inv ctr -22 and HTR5A ag ctr -3.
`CN1CCN(c2nc(-c3ccco3)cc(C(F)(F)F)n2)CC1` gave MIN6 prolif-1 1, MOR-DOR ag 3, MOR-DOR inv ag -18, p-CIP stab down -15, HTR5A inv ctr -7 and HTR5A ag ctr 2.
COc1ccccc1N(CC(O)CN1CCOCC1)S(=O)(=O)c1ccccc1 (stereo unspecified) was read as MIN6 prolif-1 19*, MOR-DOR ag 0, MOR-DOR inv ag 2, p-CIP stab down 0, HTR5A inv ctr -8, HTR5A ag ctr -2 and MIN6 prolif-2 0.
For COC(=O)c1ccc(N2CCN(C)CC2)c(NC(=O)COc2ccc(C)cc2)c1 the results were MIN6 prolif-1 11*, MOR-DOR ag -1, MOR-DOR inv ag 5, p-CIP stab down -5, HTR5A inv ctr 11, HTR5A ag ctr 0 and MIN6 prolif-2 -4.
`COC(=O)C1C2CC(=O)C(C2)C1C(=O)OC` (stereo unspecified) gave MOR-DOR ag -1, MOR-DOR inv ag 2, HTR5A inv ctr 5 and HTR5A ag ctr -1.
`Cc1[nH]c2ccccc2c1C(=O)NS(=O)(=O)Nc1ccc(F)cc1` gave MIN6 prolif-1 8.8*, MOR-DOR ag -2, MOR-DOR inv ag 11, p-CIP stab down 7, HTR5A inv ctr 7, HTR5A ag ctr -3 and MIN6 prolif-2 -4.
O=c1[nH][nH]c(=O)c(Cl)c1Cl was read as MOR-DOR ag 0, MOR-DOR inv ag 2, HTR5A inv ctr 3 and HTR5A ag ctr -1.
For CC1CCCC(C)N1C(=O)c1cccc2c1-c1ccccc1/C2=N/O (stereo unspecified) the results were MIN6 prolif-1 5.5*, MOR-DOR ag -2, MOR-DOR inv ag 9, p-CIP stab down 4, HTR5A inv ctr 2, HTR5A ag ctr -1 and MIN6 prolif-2 -6.
